# NALP1 inh – NALP1 inflammasome inhibitors in reconstituted yeast, colorimetric, S. cerevisiae, triplicate retest; AID 2071, 2009; 280,000 compounds, 0.61% hits; S. cerevisiae NALP1/ASC/caspase-1 growth, X-gal OD620, 72 h; inhibition, % at 10 µM; in the data active = inhibition mostly above about 24%, no sharp cut-off; inactive = mostly below about 32%
# tim23-1 inh – growth inhibitors of tim23-1 mutant yeast, primary screen, luminescence, uHTS; inhibition, % at 20 µM; S. cerevisiae tim23-1 growth, BacTiter-Glo luminescence, 24 h; 330,000 compounds, 1.3% hits;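 active = growth inhibition of the mutant yeast at or above 50%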;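 also: temperature-sensitive mutant grown at 25 °C; plate controls were DMSO-treated mutant yeast for no effect and medium wells lacking yeast for full effect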
# TIM10 inh – growth inhibitors of isogenic TIM10 control yeast, primary screen, counter-screen for tim10-1 yeast inhibitor project, luminescence, uHTS | S. cerevisiae TIM10 strain growth, BacTiter-Glo luminescence, 24 h | inhibition, % at 10 µM | 330,000 compounds, 1.4% hits | AID 463195, 2010;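 active = inhibition of 40% or more at the single tested concentration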;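 also: wild-type TIM10 isogenic control strain grown at permissive 25 °C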
# tim10-1 inh – growth inhibitors of tim10-1 mutant yeast, primary screen, luminescence, uHTS; S. cerevisiae tim10-1 ts strain growth, BacTiter-Glo, 24 h; inhibition, % at 20 µM; 330,000 compounds, 2.2% hits; AID 463190, 2010;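 active = inhibition of at least 40%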;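 also: mutant grown at 25 °C; 0% = DMSO wells with yeast and 100% = wells holding no yeast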
# NLRP3 yeast inh – NALP3 inflammasome inhibitors in reconstituted yeast, primary screen, luminescence, uHTS | 330,000 compounds, 0.39% hits | Yeast reconstituted NLRP3/ASC/caspase-1, beta-gal luminescence, 24 h | inhibition, % at 10 µM;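 active = inhibition of 50% or more; inactive = inhibition below 50%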;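 also: plate controls were induced DMSO wells for no effect and uninduced yeast grown without galactose for full effect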
# TIM10 conf – growth inhibitors of wild-type TIM10 yeast, confirmation, counter-screen for tim10-1 synthetic lethality project, single concentration, luminescence, S. cerevisiae. shares compounds with TIM10 inh. S. cerevisiae tim10 strain growth, BacTiter-Glo luminescence, 24 h. inhibition, % at 10 µM. 4,600 compounds, 63% hits. AID 463215, 2010;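 active = inhibition of yeast growth at or above a set limit in either of two replicates at 10 µM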;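 also: this counterscreen used the strain with wild-type TIM10; 0% = yeast with DMSO and 100% = medium wells lacking yeast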
# Active calls of the source: *; . = no result given. A selection: hits, their analogues and other compounds. The true share with any hit is near 4%.
SMILES,NALP1 inh,tim23-1 inh,TIM10 inh,tim10-1 inh,NLRP3 yeast inh,TIM10 conf
CCOc1cc(/C=N\NC(=O)Cn2nnc3ccccc32)ccc1O,-7,11,17,17,-12,.
O=C(O)CCC(=O)Nc1ccccc1C(=O)NCc1ccccc1,21,-9,-8,2,5,.
COc1ccc(S(=O)(=O)N2CCCCCC2)cc1C(=O)Nc1ccc(C(=O)N(C)C)cc1,.,-5,7,-7,18,.
COc1ccc(CN=Cc2[nH]c3ccc(Br)c(Cl)c3c2O)cc1,31,14,41*,10,16,19
Cc1ccc(C)c2nc3sc(C(=O)N4CCCc5ccccc54)c(N)c3cc12,0,41,46*,36,18,29
COc1ccccc1NC(=S)N1CCN(c2ncccn2)CC1,1,2,95*,-14,7,3
Cn1cc(/C=C2\SC(=O)N(c3ccc(O)cc3)C2=O)c2ccccc21,.,33,44*,29,4,38*
COc1ccc(S(=O)(=O)n2nc(OC(=O)c3ccc(C)cc3)cc2N)cc1,2,39,53*,34,1,35*
Cc1[nH]c2ccccc2c1/C=N/NC(=S)NC(C)C,-20,47,40,39,12,.
CC1CCN(S(=O)(=O)c2cc(F)ccc2CN2C(=O)c3cccnc3C2=O)CC1,-2,32,11,35,0,.
O=C(Cn1c2ccc(F)cc2c2nc3n(c(=O)c21)CCS3)Nc1ccc(Cl)cc1F,11,8,41*,38,-4,34*
Cc1ccccc1OCC(=O)Nc1ccc2c(c1)C(=O)N(CCC(=O)O)C2=O,-1,-17,12,-17,8,.
Cc1cc(Br)ccc1NC(=O)CSCc1c(C)noc1C,.,6,-6,2,13,.
Cc1cccc(NC(=S)NN(Cc2ccccc2)c2ccccc2)c1C,8,16,43*,30,8,-21
O=S(Cc1ccc(Br)cc1)Cc1nnc(SCc2c(Cl)cccc2Cl)n1-c1ccccc1 (stereo not drawn),.,42,41*,26,12,23
CCCOC(=O)Nc1ccc(S(=O)(=O)Nc2ncccn2)cc1,.,7,-12,-7,-5,.
COC(=O)C1=C(N)Oc2cc(N(C)C)ccc2C1c1ccccc1OC (stereo not drawn),26,21,42*,29,3,-1
C/C(=N\NC(N)=S)c1ccc(-n2ccnc2)cc1,.,15,-4,10,6,.
CC1(C)SC(=S)N(/N=C/c2ccccc2O)C1N(O)C(=O)Nc1ccccc1 (stereo not drawn),-17,21,-2,-4,6,.
Cc1ccc(C(=O)Nc2ccccc2C(=O)N2CC3(C)CC2CC(C)(C)C3)cc1 (stereo not drawn),5,31,44*,33,13,24
CCN(C(=O)COC(=O)c1oc2ccccc2c1C)c1c(N)n(Cc2ccccc2)c(=O)[nH]c1=O,.,3,10,-12,29,.
CNc1nc2ccccc2n1/N=C/c1cccc(OC)c1OC,7,50,48*,30,1,29
N#C/C(=C\c1cccnc1)c1nc2ccccc2[nH]1,-15,13,75*,19,12,-2
CCOC(=O)c1sc(N)c(C(=O)OCC)c1C,.,33,-59,-10,44,.
COc1cnc(-c2ccccn2)nc1Oc1cccc(Cl)c1,9,44,46*,39,29,49*
SMILES,NALP1 inh,tim23-1 inh,TIM10 inh,tim10-1 inh,NLRP3 yeast inh,TIM10 conf
Cc1ccc(S(=O)(=O)n2nc(OC(=O)c3ccccc3F)cc2N)cc1,3,43,46*,14,-5,48*
CC(NC(=O)c1cccc(S(=O)(=O)N2CCN(C)CC2)c1)c1ccc(Cl)cc1Cl (stereo not drawn),.,9,12,3,12,.
Cc1cc(C)cc(C(=O)N(Cc2ccco2)c2c(N)n(Cc3ccccc3)c(=O)[nH]c2=O)c1,.,17,3,14,-6,.
Cn1cccc1C(=O)OCc1cc(-c2ccco2)on1,.,1,-13,17,42,.
COc1ccc(-c2cn3cccnc3n2)cc1Br,52,38,46*,-1,42,55*
Cc1cc(C)nc(NC(=O)c2c(-c3ccccc3Cl)noc2C)c1,22,13,3,10,32,.
CCn1nc(C)c(/C=N/NC(=S)Nc2ccc(Cl)cc2Cl)c1C,31,37,42*,39,13,-10
COc1ccc(C(=O)NCC(=O)OCC(=O)NCc2ccc3c(c2)OCO3)cc1,.,3,-4,-10,7,.
O=C(COc1cccc(NC(=O)c2cccc([N+](=O)[O-])c2)c1)c1ccc(F)cc1,-132,12,19,15,17,.
CCC1CCC(NC(=O)Nc2cccc(OC)c2)CC1 (stereo not drawn),-2,25,45*,30,34,24
O=[N+]([O-])CC(c1ccccc1)c1c[nH]c2ccccc12 (stereo not drawn),.,39,45*,19,-15,55*
CCOc1ccc(C2CC(c3ccc(F)cc3)n3ncnc3N2)cc1 (stereo not drawn),22,47,40*,22,37,42*
Cc1cc(C)cc(NC(=O)C2(c3ccccc3)CC2(Cl)Cl)c1 (stereo not drawn),18,38,41*,37,18,40*
CCOc1ccc(S(=O)(=O)Nc2cccc(Cl)c2)cc1,.,48,49*,29,17,43*
Cc1c(-n2cc(C(=O)O)c(=O)c3cc(F)c(N4CCCC(O)C4)c(F)c32)c(=O)n(-c2ccccc2)n1C (stereo not drawn),4,9,0,6,19,.
O=C(Nc1ccc([N+](=O)[O-])cc1)N1CCCCCC1,26,23,10,17,11,.
COC(=O)C1=NN(C(=O)c2cccc(Br)c2)C(O)(c2ccc(Cl)cc2)C1 (stereo not drawn),-7,22,45*,35,11,3
CCOC(=O)c1nc2sc3c(c2c(=O)[nH]1)CCC(C)C3 (stereo not drawn),.,35,-14,10,17,.
O=C1c2ccccc2S(=O)(=O)c2cc(N3CCc4ccccc4C3)ccc21,.,37,44*,35,22,28
COc1ccc(C(=O)NC2(C(F)(F)F)C(=O)N(Cc3ccco3)C3=C2C(=O)CC(C)(C)C3)cc1OC (stereo not drawn),6,11,21,6,19,.
O=C1c2cccc([N+](=O)[O-])c2C(=O)N1CCO,-7,2,-12,11,2,.
CCCn1c(SCC(=O)N2CC(=O)Nc3ccccc32)n[nH]c1=O,.,7,-6,5,10,.
C=CCn1c(SCc2c(Cl)cccc2Cl)nnc1-c1cccnc1,8,27,41*,39,-2,17
COc1ccc(N2CC(C(=O)Nc3cccnc3)CC2=O)cc1 (stereo not drawn),16,1,-18,1,6,.

# Screens deposited in PubChem BioAssay by Sanford-Burnham Center for Chemical Genomics.
